The values that follow come from PubChem BioAssay (NCI).

Several values for one entry are separate records, joined by “and”; a condition that tells them apart may be missing. Equal values may be shown once. About 83,000 compounds went through this panel and 20% of them were active in at least one assay; those are over-represented in the sample as a whole.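 Single-concentration screen, 48 h exposure, 96-well plates. Endpoint: percent growth. Below 10 = active.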 Values without a mark were called inactive. Activity calls are given as the source filed them.

The assay concerns MDA-MB-468 breast. Briefly: NCI-60 one-dose screen, 48 h (100 = growth as untreated, 0 = no growth, -100 = all killed). The conditions noted are these: 10 µM unless noted.
In the case of `COc1ccc(/C(=N\NC(N)=S)c2ccc(Cl)cc2)cc1OC`, the growth is 15.9%.

Consider `Cc1ccc(-c2nnc(COc3ccc(-c4nnc(N)s4)cc3)o2)cc1`, for which the growth is 72.7%.

As to `COc1cccc(C2CC(=O)Nc3cc4c(cc32)CCC4)c1OC` (stereo not given), the growth was -2.82% (active).

Take `CCOc1c(OC)cc2c(c1O)C(=O)N[C@@H]1[C@@H](O)[C@@H](O)[C@H](O)C[C@@H]21`: the growth is 94.9%.

As for `Cn1ccnc1C(=O)/C=C/c1ccc(C(=O)Nc2ccc(F)cc2)cc1`, the growth is 14.9%.

For `CC(O)C(N)=O` (stereo not given), the growth was 107%.

Regarding `CCN1CCN(c2nc(NCCNc3ccnc4cc(Cl)ccc34)c3ccccc3n2)CC1`, the growth is -28.8% (active).

Turning to `COc1cc(/C=C/c2cn[nH]c2-c2ccc(C)cc2)cc(OC)c1OC`, the growth was 12.9%.

As to `COc1ccc(-c2c3c(N)c4c(nc3nc3c2c(C)nn3-c2ccccc2)CCCCC4)cc1`, the growth is 76%.

With `NCCCNc1nc2ccccc2c2c(=O)c3cc(F)cc(F)c3sc12`, the growth was 70.3%.

Regarding `O=C(N/N=C/c1ccccc1O)c1ccccc1Nc1ccnc(C(F)(F)F)c1`, the growth was -18.4% (active).

`NCCCN`: the growth was 107%.

With `CCN(CC)C(=O)C1(C)CCCC2(C)c3cc(OC(C)=O)ccc3CCC12` (stereo not given), the growth is 56.9%.

As for `FC(F)(F)c1cccc(-n2nnc3cnc(Nc4ccc(N5CCCCC5)cc4)nc32)c1`, the growth is 68.7%.

With `C/C(Cc1ccc(Cl)cc1)=C(\c1ccc(O)cc1)c1ccc(Cl)cc1`, the growth is 101%.

On to `COc1cc(NC(=O)COc2cc(C)nc3ccc(OC)cc23)cc(OC)c1`, for which the growth was 76.3%.

Turning to `CCCCC1=C(Br)C(=O)c2ncccc2C1=O`, the growth was 84.2%.

On to `Cc1ccc(C(=O)CC(=O)C(F)(F)C(F)(F)C(F)(F)F)s1`, for which the growth is 102%.

With `COc1ccc2c(/C=C3/C(=O)NC(=S)NC3C)cc(=O)oc2c1` (stereo not given), the growth was 90.4%.

Consider `COc1ccccc1CNCCN1C(=O)c2ccc3c4c(ccc(c24)C1=O)C(=O)N(CCNCc1ccccc1OC)C3=O`, for which the growth was -92.8% (active).

`C=C1C(=O)O[C@H]2[C@H]1CC/C(CNC(=O)/C=C/c1cc(OC)c(OC)c(OC)c1)=C\CC[C@@]1(C)O[C@@H]21`: the growth is -57.6% (active).

`CN(C)c1ccc(C(=C2C=CC(=[N+](C)C)C=C2)c2ccccc2Cl)cc1`: the growth was -57.8% (active) and -84.2% (active).

Take `CC(Br)C(O)c1cc2c(cc1Br)OCO2` (stereo not given): the growth was 108%.

In the case of `CN(C)c1ccc(C#Cc2c(F)cccc2Cl)cc1`, the growth is 8.33% (active).

For the compound `C[C@H]1[C@H](C)CC[C@]2(C(=O)O)CC[C@]3(C)C(=CC[C@@H]4[C@@]5(C)C/C(=C/c6ccco6)C(=O)C(C)(C)[C@@H]5CC[C@]43C)[C@H]12`, the growth was -38% [100 µM] (active).

Turning to `CNC(=O)c1c(NC(=O)c2ccc(C(C)(C)C)cc2)sc2c1CCC(=O)C2`, the growth is 3.25% (active).

Consider `O=c1cc(-c2ccccc2)nc2sc(-c3c[nH]c4ccc(Br)cc34)nn12`, for which the growth is 87.2%.

On to `COc1cc(N=Nc2cc(Cc3ccc(N(C)C)cc3)c(N)cc2N(C)C)c2ncccc2c1`, for which the growth was -54.8% (active).

With `CCOC(=O)/C(C#N)=C\c1c[nH]c2ccccc12`, the growth was 97.4%.

`Cc1[nH]n(C(=O)c2ccncc2)c(=O)c1N=Nc1ccc(F)c(Cl)c1`: the growth is 110%.

Regarding `c1ccc(C(Nc2ccccn2)(c2ccccc2)c2ccccc2)cc1`, the growth was 52.7%.

Consider `CCOC(=O)c1ccc(NC(=O)CCCN(CC)CC)cc1`, for which the growth is 115%.

Turning to `O=C(Nc1ncc(Cc2ccc(Cl)c(C(F)(F)F)c2)s1)c1ccc2nnsc2c1`, the growth is 26.3%.

For the compound `COc1ccc(-c2nc(N)n(C(=S)Nc3ccccc3)n2)cc1`, the growth is 102%.

For the compound `CC(C)C(=O)OCCOc1ccc(C(C)(C)C)cc1`, the growth was 102%.

For `CC(C)CNCC(=O)Nc1ccc(Cc2ccc(NC(=O)CNCC(C)C)cc2)cc1`, the growth was 79.5%.

Regarding `C=C[C@H]1CCC/C=C/[C@@H]2C[C@H](O)C[C@H]2[C@H](O)/C=C/C(=O)O1`, the growth was -42.7% (active).

Turning to `NCCCOc1cc(Cl)ccc1NC(=O)c1cc2ccccc2cc1OCCCN`, the growth is -85.3% (active).

Turning to `O=C(/C=C/c1ccc(C(F)(F)F)cc1)c1ccc(Nc2nc(NCCO)nc(NCCO)n2)cc1`, the growth was 19.9%.

As to `COc1ccc(/C=C(/C(=O)N2CCNCC2)c2cc(OC)c(OC)c(OC)c2)cc1O`, the growth was -4.45% (active).
